Most compounds without a hit are left out; they make up all but 2.4% or so of the library.
ULK1 primary: ULK1 kinase inhibitors, primary screen, biochemical, AlphaScreen | actives 1.9% (n = 30,000) | AlphaScreen Atg13 phosphorylation by ULK1, luminescence | Serine/threonine-protein kinase ULK1 (Homo sapiens), O75385 | inhibition, % at 5.96 µM; in the data active = inhibition above about 43%;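 note: 0% = median of compound wells and 100% = no enzyme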
Target sequence (O75385 whole entry, looked up): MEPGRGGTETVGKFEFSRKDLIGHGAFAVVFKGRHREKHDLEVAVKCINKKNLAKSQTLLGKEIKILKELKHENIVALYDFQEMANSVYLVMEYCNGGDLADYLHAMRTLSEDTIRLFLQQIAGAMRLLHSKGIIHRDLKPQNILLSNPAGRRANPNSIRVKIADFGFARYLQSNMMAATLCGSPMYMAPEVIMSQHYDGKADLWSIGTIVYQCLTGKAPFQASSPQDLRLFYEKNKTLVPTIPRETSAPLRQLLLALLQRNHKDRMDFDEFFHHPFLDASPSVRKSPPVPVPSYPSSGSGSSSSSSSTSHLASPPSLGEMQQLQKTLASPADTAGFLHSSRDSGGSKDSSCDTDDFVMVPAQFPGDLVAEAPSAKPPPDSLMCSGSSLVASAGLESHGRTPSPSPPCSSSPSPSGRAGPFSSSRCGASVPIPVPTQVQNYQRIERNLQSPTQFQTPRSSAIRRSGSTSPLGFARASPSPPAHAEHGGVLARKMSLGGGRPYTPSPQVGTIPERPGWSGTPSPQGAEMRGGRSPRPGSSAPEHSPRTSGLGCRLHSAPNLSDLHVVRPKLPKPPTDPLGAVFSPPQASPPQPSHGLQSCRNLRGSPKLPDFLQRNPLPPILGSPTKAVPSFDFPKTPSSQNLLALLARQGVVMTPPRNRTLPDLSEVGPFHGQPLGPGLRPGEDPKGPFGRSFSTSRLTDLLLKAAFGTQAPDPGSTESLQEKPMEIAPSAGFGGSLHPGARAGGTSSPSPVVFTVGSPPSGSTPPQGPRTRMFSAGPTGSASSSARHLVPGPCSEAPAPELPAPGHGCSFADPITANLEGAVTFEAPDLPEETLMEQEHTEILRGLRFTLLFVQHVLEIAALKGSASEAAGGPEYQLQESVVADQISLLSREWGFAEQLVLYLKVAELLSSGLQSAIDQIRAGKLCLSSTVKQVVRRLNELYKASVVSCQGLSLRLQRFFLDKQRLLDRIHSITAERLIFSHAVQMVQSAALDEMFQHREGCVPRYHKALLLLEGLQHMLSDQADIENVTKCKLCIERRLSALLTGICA
ASK1 inh: ASK1 kinase inhibitors, primary screen, biochemical, AlphaScreen; Mitogen-activated protein kinase kinase kinase 5 (Homo sapiens), Q99683; AlphaScreen MKK6 phosphorylation by ASK1, luminescence; inhibition, % at 7.44 µM; actives 0.99% (n = 22,000); in the data active = inhibition above about 35%;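 note: 0% = median of compound wells and 100% = no enzyme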
TruHits interf: AlphaScreen signal interference by compounds, dose response, artefact control for ASK1 inhibitor project, biochemical, TruHits beads; actives 20% (n = 220); signal interference counterscreen; shares compounds with ASK1 inh; IC50, µM;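 active = IC50 of 10 µM or lower in the counterscreen; inactive = IC50 above 10 µM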;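 note: loss of AlphaScreen light from TruHits beads alone with no ASK1 enzyme present; potency of signal reduction so a low IC50 flags an assay artifact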
Numbers without * were called inactive.

Screening FC(F)(F)c1ccc(Cn2cnc3c(NCc4nc5ccccc5[nH]4)nc(NCc4cccnc4)nc32)cc1 returned ULK1 primary 9 and ASK1 inh -10.
Screening O=C(c1cc(Nc2ccc3[nH]ncc3c2)ccn1)N1CCOCC1 returned ULK1 primary -3 and ASK1 inh -2.
`NC(=O)c1ccccc1Nc1cc(NC(=O)Cc2ccc(F)c(F)c2)ncc1C(F)(F)F` gave ULK1 primary 19 and ASK1 inh -21.
Screening CC(C)n1cnc2c(Nc3ccc(N4CCOCC4)cc3)nc(N3CCN(Cc4ccc5c(c4)OCO5)CC3)nc21 returned ULK1 primary 4, ASK1 inh 41* and TruHits interf inactive.
Cc1nc(Nc2cc(Nc3ccccn3)c(C(F)(F)F)cn2)cc(-c2cncnc2)n1 was read as ULK1 primary 32 and ASK1 inh 22.
Cc1ccc(-c2ncn(-c3ccc(Nc4nccc(-c5ccc(Cl)nc5)n4)cc3)n2)cn1 was read as ULK1 primary -22 and ASK1 inh 28.
For Cc1ncn(-c2ccc(Nc3ncc4ccnc(-c5cnn(C)c5)c4n3)cc2)n1 the results were ULK1 primary 10 and ASK1 inh 0.
Screening c1ccc(CN2CCC(Nc3nc(Nc4ccc(N5CCOCC5)cc4)nc4nc[nH]c34)CC2)cc1 returned ULK1 primary 18, ASK1 inh 36* and TruHits interf >20.
For CS(=O)(=O)NC1CCC(Nc2cc(Nc3ccccc3C(N)=O)c(C(F)(F)F)cn2)CC1 (centres undefined) the results were ULK1 primary 22 and ASK1 inh -52.
For COc1ccc(-c2cncc(C(=O)NCCc3ccc(O)cc3)c2)cc1 the results were ULK1 primary -7 and ASK1 inh 8.
COc1ccc(-c2nc(Nc3ccc(Oc4ccccc4)cc3)c3ncn(C4CCCCC4)c3n2)cc1 was read as ULK1 primary 6 and ASK1 inh 6.
`NC(=O)c1ccc(-c2cc(NCc3cccnc3)nc(N)n2)cc1` gave ULK1 primary 24 and ASK1 inh 2.
Cc1cnc(Nc2ccc(N3CCOCC3)cc2)nc1NCc1ccccc1 was read as ULK1 primary 16, ASK1 inh 37* and TruHits interf >20.
CC(C)n1cnc2c(Nc3ccc(N4CCOCC4)cc3)nc(N3CCN(c4ccccn4)CC3)nc21 was read as ULK1 primary 35, ASK1 inh 36* and TruHits interf inactive.
`c1ccc(OCCNc2nc(Nc3ccc(N4CCOCC4)cc3)nc3c2ncn3C2CCCCC2)cc1` gave ULK1 primary 17, ASK1 inh 48* and TruHits interf 7*.
Screening N[C@H](Cc1ccc(Br)cc1)C(=O)N1CCC(C(=O)Nc2ccncc2)CC1 returned ULK1 primary 5 and ASK1 inh -3.
For COc1ccc(-c2nc(NCc3cccc(C(F)(F)F)c3)c3ncn(Cc4ccc(C(F)(F)F)cc4)c3n2)cc1 the results were ULK1 primary -19 and ASK1 inh -7.
For COc1ccc(-c2nc(Nc3cc(OC)c(OC)c(OC)c3)c3ncn(-c4ccsc4)c3n2)cc1 the results were ULK1 primary -49 and ASK1 inh 6.
`COc1ccc(-c2nc(NCCc3ccc(O)cc3)c3ncn(CCN4CCCC4=O)c3n2)cn1` gave ULK1 primary -15 and ASK1 inh -8.
Cc1[nH]ncc1-c1ccc(NC(=O)C2COc3ccc(F)cc3C2)c(SCCN2CCOCC2)c1 (centres undefined) was read as ULK1 primary 2 and ASK1 inh -7.
c1ccc(Nc2cc(Nc3ccc4c(c3)OCO4)ncn2)cc1 was read as ULK1 primary 6 and ASK1 inh 4.
Screening COc1cc2nc(Nc3ccc(N4CCOCC4)cc3)nc(NCCOc3ccccc3)c2cc1OC returned ULK1 primary -1, ASK1 inh 57* and TruHits interf 5.8*.
For c1ccc(-n2cnc3c(Nc4ccc(N5CCOCC5)cc4)nc(Nc4ccc(-n5ccnc5)cc4)nc32)cc1 the results were ULK1 primary 17 and ASK1 inh -5.
c1nc(Nc2ccc(N3CCOCC3)cc2)c2[nH]c(N3CCN(Cc4ccc5c(c4)OCO5)CC3)nc2n1 was read as ULK1 primary 42, ASK1 inh 43* and TruHits interf >14.
For CN(C)c1cccc(Nc2nccc(NCCN3CCOCC3)n2)c1 the results were ULK1 primary 8 and ASK1 inh -3.
Screening c1cc(-n2cnc3c(Nc4ccc(N5CCOCC5)cc4)nc(N4CCN(Cc5ccc6c(c5)OCO6)CC4)nc32)cs1 returned ULK1 primary 19, ASK1 inh 51* and TruHits interf inactive.
For c1ccc(-n2cnc3c(Nc4ccc(N5CCOCC5)cc4)nc(Nc4cccnc4)nc32)cc1 the results were ULK1 primary 11, ASK1 inh 40* and TruHits interf >16.
COc1cc(Nc2nc(N3CCc4ccccc4C3)nc3c2ncn3C(C)C)cc(OC)c1OC was read as ULK1 primary -2, ASK1 inh 40* and TruHits interf >20.

Bioassay records deposited in PubChem by The Scripps Research Institute Molecular Screening Center.
